# Experimental data published in PubChem BioAssay AID1159580 (chemical genetic matrix, 2015).
# The campaign covered roughly 5,500 compounds. About 2,000 (36%) were called active. Roughly 18% stayed inconclusive and do not appear here. Some of the results follow. Values without a mark were called inactive. No stated cut-off is given here; in the data, active means normalized growth mostly below about 0.91 (no sharp cut-off); inconclusive means no clear call, values can overlap the other calls; inactive means mostly above about 0.92.
# Test: chemical genetic growth profiling, strain panel (AID 1159580);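 further: tested at 20 µM; growth read once vehicle control cultures reached saturation at 30 °C; 1 = growth at the plate median or of vehicle wells; lower values mean less growth of the strain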
# Conditions: S. cerevisiae deletion strains, growth OD
compound,measurement,setting,value
CC12CCCCC1(Br)[N+](=O)N2[O-] (stereo unspecified),normalized growth,"locus YAL021C, strain ccr4, hits give low values",0.951
same,normalized growth,"locus YAL026C, strain drs2, hits give low values",0.899 (active)
same,normalized growth,"locus YAL030W, strain snc1, hits give low values",0.997
same,normalized growth,"locus YBL061C, strain skt5, hits give low values",0.978
same,normalized growth,"locus YBR009C, strain hhf1, hits give low values",0.939
same,normalized growth,"locus YBR023C, strain chs3, hits give low values",0.976
same,normalized growth,"locus YBR171W, strain sec66, hits give low values",0.964
same,normalized growth,"locus YBR231C, strain swc5, hits give low values",0.992
same,normalized growth,"locus YBR279W, strain paf1, hits give low values",0.972
same,normalized growth,"locus YCL011C, strain gbp2, hits give low values",0.943
same,normalized growth,"locus YCL016C, strain dcc1, hits give low values",0.951
same,normalized growth,"locus YCL069W, strain vba3, hits give low values",0.986
same,normalized growth,"locus YCR088W, strain abp1, hits give low values",0.983
same,normalized growth,"locus YDL005C, strain med2, hits give low values",0.969
same,normalized growth,"locus YDL040C, strain nat1, hits give low values",0.991
same,normalized growth,"locus YDR001C, strain nth1, hits give low values",1.01
same,normalized growth,"locus YDR069C, strain doa4, hits give low values",0.91
same,normalized growth,"locus YDR137W, strain rgp1, hits give low values",0.857
same,normalized growth,"locus YDR159W, strain sac3, hits give low values",0.995
same,normalized growth,"locus YDR195W, strain ref2",1.01
same,normalized growth,"locus YDR297W, strain sur2, hits give low values",1
same,normalized growth,"locus YDR334W, strain swr1, hits give low values",0.984
same,normalized growth,"locus YDR335W, strain msn5, hits give low values",0.974
same,normalized growth,"locus YDR392W, strain spt3, hits give low values",0.948
same,normalized growth,"locus YEL003W, strain gim4, hits give low values",0.994
same,normalized growth,"locus YEL037C, strain rad23, hits give low values",0.998
same,normalized growth,"locus YEL061C, strain CIN8 (second series), hits give low values",0.993
same,normalized growth,"locus YER015W, strain faa2, hits give low values",0.993
same,normalized growth,"locus YER016W, strain bim1, hits give low values",0.999
same,normalized growth,"locus YER111C, strain swi4, hits give low values",0.967
same,normalized growth,"locus YER155C, strain BEM2 (second series), hits give low values",0.853 (active)
same,normalized growth,"locus YFR010W, strain ubp6, hits give low values",0.922
same,normalized growth,"locus YGL167C, strain pmr1, hits give low values",0.993
same,normalized growth,"locus YGL173C, strain kem1, hits give low values",0.953
same,normalized growth,"locus YGL227W, strain vid30, hits give low values",0.992
same,normalized growth,"locus YGL240W, strain doc1, hits give low values",0.992
same,normalized growth,"locus YGL253W, strain hxk2, hits give low values",0.989
same,normalized growth,"locus YHR013C, strain ard1, hits give low values",0.919
same,normalized growth,"locus YHR027C, strain rpn1, hits give low values",0.966
same,normalized growth,"locus YHR142W, strain chs7, hits give low values",0.942
same,normalized growth,"locus YJL092W, strain hpr5, hits give low values",0.989
same,normalized growth,"locus YJL095W, strain BCK1 (second series), hits give low values",0.993
same,normalized growth,"locus YJL115W, strain asf1, hits give low values",0.987
same,normalized growth,"locus YJL129C, strain trk1, hits give low values",0.997
same,normalized growth,"locus YJL154C, strain vps35, hits give low values",0.997
same,normalized growth,"locus YJL164C, strain tpk1, hits give low values",0.951
same,normalized growth,"locus YJL166W, strain qcr8, hits give low values",0.961
same,normalized growth,"locus YJL187C, strain SWE1, hits give low values",0.986
same,normalized growth,"locus YKL160W, strain elf1, hits give low values",0.944
same,normalized growth,"locus YKR026C, strain gcn3, hits give low values",0.985
same,normalized growth,"locus YKR091W, strain srl3, hits give low values",0.989
same,normalized growth,"locus YLL001W, strain dnm1, hits give low values",0.967
same,normalized growth,"locus YLL026W, hits give low values",0.991
same,normalized growth,"locus YLL041C, strain sdh2, hits give low values",0.999
same,normalized growth,"locus YLR027C, strain aat2, hits give low values",0.954
same,normalized growth,"locus YLR221C, strain rsa3, hits give low values",0.927
same,normalized growth,"locus YLR258W, strain gsy2, hits give low values",0.967
same,normalized growth,"locus YLR262C, strain YPT6 (second series), hits give low values",0.815 (active)
same,normalized growth,"locus YLR320W, strain mms22, hits give low values",0.954
same,normalized growth,"locus YLR342W, strain FKS1, hits give low values",0.946
same,normalized growth,"locus YLR357W, strain rsc2, hits give low values",0.914
same,normalized growth,"locus YLR370C, strain arc18, hits give low values",0.966
same,normalized growth,"locus YLR384C, strain iki3, hits give low values",0.984
same,normalized growth,"locus YML120C, strain ndi1, hits give low values",1
same,normalized growth,"locus YMR058W, strain fet3, hits give low values",0.951
same,normalized growth,"locus YMR125W, strain sto1, hits give low values",1.02
same,normalized growth,"locus YMR129W, hits give low values",0.98
same,normalized growth,"locus YMR205C, strain PFK2, hits give low values",0.995
same,normalized growth,"locus YMR231W, strain pep5, hits give low values",0.997
same,normalized growth,"locus YNL071W, strain lat1, hits give low values",0.946
same,normalized growth,"locus YNL209W, strain ssb2, hits give low values",0.963
same,normalized growth,"locus YNL248C, strain rpa49, hits give low values",0.954
same,normalized growth,"locus YNL322C, strain KRE1 (second series), hits give low values",0.979
same,normalized growth,"locus YNR049C, strain mso1, hits give low values",0.999
same,normalized growth,"locus YOR001W, strain rrp6, hits give low values",0.958
same,normalized growth,"locus YOR070C, strain gyp1, hits give low values",0.994
same,normalized growth,"locus YOR080W, strain dia2, hits give low values",1
same,normalized growth,"locus YOR083W, strain WHI5, hits give low values",0.895
same,normalized growth,"locus YOR106W, strain vam3, hits give low values",0.884
same,normalized growth,"locus YOR265W, strain rbl2, hits give low values",0.991
same,normalized growth,"locus YOR270C, strain vph1, hits give low values",0.81
same,normalized growth,"locus YOR290C, strain snf2, hits give low values",0.976
same,normalized growth,"locus YPL051W, strain arl3, hits give low values",0.936
same,normalized growth,"locus YPL078C, strain atp4, hits give low values",0.967
same,normalized growth,"locus YPL106C, strain sse1, hits give low values",0.941
same,normalized growth,"locus YPL240C, strain hsp82, hits give low values",0.978
